Assay [1] can be described thus: qHTS assay to identify aromatase inhibitors - cell viability counter screen (AID 743084).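 Further: cells stimulated with testosterone during compound exposure; nearly all actives have a fitted effect of over 55% in size.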 Further: potency means the concentration at half of the fitted maximal effect.
The target of assay [2] is Aryl hydrocarbon receptor (Homo sapiens) (UniProt P35869). The assay can be described thus: qHTS assay to identify small molecule that activate the aryl hydrocarbon receptor (AhR) signaling pathway (AID 743085). Further: nearly all actives have a fitted effect of over 15% in size. Further: potency means the concentration at half of the fitted maximal effect.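 On activation: HG2L7.5c1 human HepG2 liver cells with stably integrated DRE-driven firefly reporter; series mostly up to about 70 µM.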 Summed up:
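Steps: seed HepG2-AhR-luc cells; allow 5 h at 37C; pin-transfer test compound or vehicle; incubate 24 h at 37C; add viability dye (30 min, 37C) and read fluorescence; add luciferase substrate (30 min, RT) and read luminescence.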
(In general: Quantitative high-throughput screening tests each substance at several concentrations.)

The target of assay [3] is Peroxisome proliferator-activated receptor gamma (Homo sapiens) (UniProt P37231). As to the kind of experiment: qHTS assay to identify small molecule agonists of the peroxisome proliferator-activated receptor gamma (PPARg) signaling pathway (AID 743094; active means well fitted activation curve with a large enough effect in the signal ratio in the repeat runs, not every such curve was filed as active; the % refers to the signal ratio). The essentials:
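Agonist activity was taken from a beta-lactamase reporter (FRET substrate, 1 h at room temperature) in HEK293H cells carrying a PPARg UAS-bla construct. Compounds in DMSO were incubated 17 h at 37C after a 5 h cell pre-incubation.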

For assay [4] the target is unchanged. As to the kind of experiment: qHTS assay to identify small molecule antagonists of the peroxisome proliferator-activated receptor gamma (PPARg) signaling pathway (AID 743191; calls by dose curve; further: series mostly up to about 63 µM; nearly all actives have a fitted effect of over 30% in size). Summed up:
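Beta-lactamase reporter under UAS control in HEK293H PPARg-bla cells; compound treatment 17 h at 37C. Read-out: fluorescence intensity after 1 h room-temperature incubation with LiveBLAzer B/G FRET substrate.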

Assay [5] can be described thus: qHTS assay to identify small molecule antagonists of the peroxisome proliferator-activated receptor gamma (PPARg) signaling pathway - cell viability counter screen (AID 743194). Further: nearly all actives have a fitted effect of over 55% in size. Further: potency means the concentration at half of the fitted maximal effect. To be noted: Potency: co-treated with 50 nM rosiglitazone unless noted. The essentials:
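Viability was measured as CellTiter-Glo luminescence in GeneBLAzer PPARg UAS-bla HEK293H cells. These cells had been exposed 17 h at 37 C to compounds together with rosiglitazone at 50 nM final, with the beta-lactamase readout taken in the same wells.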

Assay [6] is described as follows: qHTS assay for small molecule agonists of the antioxidant response element (ARE) signaling pathway (AID 743202; active means well fitted activation curve with a large enough effect in the signal ratio in the repeat runs, not every such curve was filed as active; the % refers to the signal ratio; further: potency means the concentration at half of the fitted maximal effect). The essentials:
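After 16 hours of compound treatment at 37 C, HepG2 cells with a stably integrated ARE-driven beta-lactamase reporter were loaded 2 hours at room temperature with LiveBLAzer B/G FRET substrate and fluorescence intensity measured.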

A short description of assay [7]: qHTS assay for small molecule agonists of the antioxidant response element (ARE) signaling pathway - cell viability counter screen (AID 743203; calls by dose curve; further: nearly all actives have a fitted effect of over 55% in size; further: potency means the concentration at half of the fitted maximal effect). The essentials:
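Viability counter screen: CellTiter-Glo luminescence, read after 30 min at room temperature, in ARE-bla HepG2 wells. Compound exposure lasted 16 h at 37C/5% CO2, following a 5 h pre-incubation of the cells after plating.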

Assay [8] in a line: qHTS assay for small molecule activators of the heat shock response signaling pathway (AID 743210; active means well fitted activation curve with a large enough effect in the signal ratio in the repeat runs, with a control signal flat, not every such curve was filed as active; the % refers to the signal ratio; further: series mostly up to about 63 µM). The essentials:
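Compound exposure lasted 5 h at 37 C in HeLa cells carrying a heat-shock-element-driven beta-lactamase reporter. Read-out: fluorescence intensity after 2.5 h room-temperature loading with LiveBLAzer B/G FRET substrate.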

The nature of assay [9]: qHTS assay to identify small molecule agonists of the peroxisome proliferator-activated receptor delta (PPARd) signaling pathway - cell viability counter screen (AID 743211). Further: nearly all actives have a fitted effect of over 55% in size. Further: potency means the concentration at half of the fitted maximal effect. The essentials: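 Viability of GeneBLAzer PPARd UAS-bla HEK293H cells was assessed after 17 h compound incubation at 37C, using CellTiter-Glo reagent added after the reporter read and luminescence recorded 30 min later.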

Assay [10] is described as follows: qHTS assay to identify small molecule antagonists of the peroxisome proliferator-activated receptor delta (PPARd) signaling pathway - cell viability counter screen (AID 743213). Further: nearly all actives have a fitted effect of over 50% in size. Further: potency means the concentration at half of the fitted maximal effect. The essentials: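 Cytotoxicity counter screen: CellTiter-Glo luminescence read 30 min after addition, in the same wells as the reporter assay. There, PPARd UAS-bla HEK293H cells (3000/well) were treated 17 h at 37 C with compound and 300 nM L165041.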

Assay [11] deals with Peroxisome proliferator-activated receptor delta (Homo sapiens) (UniProt Q03181). The assay can be described thus: qHTS assay to identify small molecule antagonists of the peroxisome proliferator-activated receptor delta (PPARd) signaling pathway (AID 743215; active means well fitted inhibition curve with a large enough effect in the signal ratio in the repeat runs, not every such curve was filed as active; the % refers to the signal ratio;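 further: cells stimulated with agonist L165041 at 300 nM final during compound exposure; series mostly up to about 62 µM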). The essentials:
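Agonist L165041 (300 nM final) added with compound to PPARd-bla HEK293H UAS-bla reporter cells; 17 h incubation at 37 C. Read-out: LiveBLAzer FRET substrate, 2 h at room temperature, fluorescence intensity.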

Assay [12] concerns the target Bile acid receptor (Homo sapiens) (UniProt Q96RI1). The assay can be described thus: qHTS assay to identify small molecule antagonists of the farnesoid-X-receptor (FXR) signaling pathway (AID 743217; active means well fitted inhibition curve with a large enough effect in the signal ratio in the repeat runs, not every such curve was filed as active; the % refers to the signal ratio). Summed up: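 Antagonist mode: chenodeoxycholic acid at 50 uM final stimulates a UAS-driven beta-lactamase reporter in HEK 293T FXR-bla cells during 16 h, 37C compound exposure. Read-out is FRET substrate fluorescence after 2 h at room temperature.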

Assay [13] in a line: qHTS assay to identify small molecule agonists of the farnesoid-X-receptor (FXR) signaling pathway - cell viability counter screen (AID 743218). Further: nearly all actives have a fitted effect of over 45% in size. Further: potency means the concentration at half of the fitted maximal effect. Summed up:
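Viability counter screen in the same wells: CellTiter-Glo luminescence, 30 min room-temperature incubation, measured after the beta-lactamase read. Cells were GeneBLAzer FXR-UAS-bla HEK 293T, compound-treated 16 h at 37C.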

Assay [14] concerns the target Bile acid receptor (Homo sapiens) (UniProt Q96RI1). The assay can be described thus: qHTS assay to identify small molecule agonists of the farnesoid-X-receptor (FXR) signaling pathway (AID 743220; active means well fitted activation curve with a large enough effect in the signal ratio in the repeat runs, not every such curve was filed as active; the % refers to the signal ratio). Summed up:
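FXR-UAS-bla HEK 293T cells carrying a UAS-driven beta-lactamase reporter were plated for 5 h at 37C/5% CO2, then exposed to DMSO-dissolved Tox21 10K compounds for 16 h at 37C. A LiveBLAzer B/G FRET substrate was loaded for 2 h at room temperature before fluorescence reading.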

Assay [15] can be described thus: qHTS assay to identify small molecule antagonists of the farnesoid-X-receptor (FXR) signaling pathway - cell viability counter screen (AID 743221; active means well fitted cell-killing curve with a large enough effect in the repeat runs, not every such curve was filed as active; further: nearly all actives have a fitted effect of over 50% in size; further: potency means the concentration at half of the fitted maximal effect). The essentials:
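Quantitative HTS of the Tox21 10K library run in parallel with the beta-lactamase reporter read. HEK 293T cells carrying a UAS-driven bla reporter got compound and 50 uM CDCA (final) for 16 h; ATP-based luminescence followed.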

The target in assay [16] is Vitamin D3 receptor (Homo sapiens) (UniProt P11473). The assay can be described thus: qHTS assay to identify small molecule agonists of the vitamin D receptor (VDR) signaling pathway (AID 743222; calls by dose curve). The essentials: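 Agonist mode, beta-lactamase reporter: fluorescence from LiveBLAzer B/G FRET substrate (2 h, room temperature) read after 16 h compound treatment at 37 C of VDR-bla cells, which were pre-incubated 4 h after seeding.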

Assay [17] has the same target. As to the kind of experiment: qHTS assay to identify small molecule antagonists of the vitamin D receptor (VDR) signaling pathway (AID 743223; active means well fitted inhibition curve with a large enough effect in the signal ratio in the repeat runs, not every such curve was filed as active; the % refers to the signal ratio). The essentials:
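Fluorescence from LiveBLAzer B/G FRET substrate, read after 2 h at room temperature, reflects beta-lactamase reporter activity in VDR-bla cells treated 16 h at 37C with compounds and agonist 1alpha,25-dihydroxyvitamin D3 (3 nM final).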

Assay [18] can be described thus: qHTS assay to identify small molecule that activate the aryl hydrocarbon receptor (AhR) signaling pathway - cell viability counter screen (AID 743086). Further: nearly all actives have a fitted effect of over 45% in size. Further: potency means the concentration at half of the fitted maximal effect. The essentials: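 Cytotoxicity counter screen: CellTiter-Fluor signal (30 min, 37 C) in 4000 HepG2 cells/well carrying the DRE-luciferase reporter, following 24 h compound exposure at 37 C.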
Assay [19] can be described thus: qHTS assay for small molecule activators of the heat shock response signaling pathway - cell viability counter screen (AID 743209). Further: nearly all actives have a fitted effect of over 50% in size. Further: potency means the concentration at half of the fitted maximal effect. Summed up:
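Cytotoxicity counter screen run in the same wells as the heat-shock bla reporter assay: HeLa HSE-bla cells, 5 h compound exposure at 37 C, viability read by CellTiter-Glo luminescence.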

Assay [20] addresses Peroxisome proliferator-activated receptor delta (Homo sapiens) (UniProt Q03181). The assay can be described thus: qHTS assay to identify small molecule agonists of the peroxisome proliferator-activated receptor delta (PPARd) signaling pathway (AID 743212; calls by dose curve;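 further: HEK293H cells with PPARd UAS beta-lactamase reporter GeneBLAzer system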). Summed up: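 Beta-lactamase reporter readout: a ratiometric FRET signal from the LiveBLAzer substrate after 2 h at room temperature. Compound exposure at 37 °C in PPARδ-bla HEK293H cells driven by an upstream activator sequence.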

Values joined by “and” are separate entries in the source; they are usually repeats but may differ in a detail not shown here. Equal values may be shown once. Records with an inconclusive call do not appear. A structure can be active in one record and inactive in another. Active and inactive are the calls of the source. Unless noted, the call rests on the fitted dose curve; in most records, active means well fitted curve in the direction sought with a large enough effect in the repeat runs; inconclusive means weak or mixed curves; inactive means no such curve, though single readings can be large; an effect the other way counts as inactive or inconclusive.

Chain of Peroxisome proliferator-activated receptor delta (Homo sapiens) (Q03181 whole entry, looked up): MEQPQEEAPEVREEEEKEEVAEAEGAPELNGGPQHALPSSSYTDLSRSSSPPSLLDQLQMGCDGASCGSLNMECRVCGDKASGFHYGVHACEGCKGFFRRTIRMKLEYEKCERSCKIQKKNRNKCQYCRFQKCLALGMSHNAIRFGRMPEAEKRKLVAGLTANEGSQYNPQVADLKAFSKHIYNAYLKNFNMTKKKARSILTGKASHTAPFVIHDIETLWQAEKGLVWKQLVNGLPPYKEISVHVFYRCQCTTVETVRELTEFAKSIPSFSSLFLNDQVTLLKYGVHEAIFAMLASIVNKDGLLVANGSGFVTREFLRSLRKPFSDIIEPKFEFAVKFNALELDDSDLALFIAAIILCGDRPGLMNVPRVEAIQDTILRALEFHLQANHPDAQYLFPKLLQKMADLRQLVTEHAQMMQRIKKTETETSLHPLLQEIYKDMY
Chain of Peroxisome proliferator-activated receptor gamma (Homo sapiens) (P37231 whole entry, looked up): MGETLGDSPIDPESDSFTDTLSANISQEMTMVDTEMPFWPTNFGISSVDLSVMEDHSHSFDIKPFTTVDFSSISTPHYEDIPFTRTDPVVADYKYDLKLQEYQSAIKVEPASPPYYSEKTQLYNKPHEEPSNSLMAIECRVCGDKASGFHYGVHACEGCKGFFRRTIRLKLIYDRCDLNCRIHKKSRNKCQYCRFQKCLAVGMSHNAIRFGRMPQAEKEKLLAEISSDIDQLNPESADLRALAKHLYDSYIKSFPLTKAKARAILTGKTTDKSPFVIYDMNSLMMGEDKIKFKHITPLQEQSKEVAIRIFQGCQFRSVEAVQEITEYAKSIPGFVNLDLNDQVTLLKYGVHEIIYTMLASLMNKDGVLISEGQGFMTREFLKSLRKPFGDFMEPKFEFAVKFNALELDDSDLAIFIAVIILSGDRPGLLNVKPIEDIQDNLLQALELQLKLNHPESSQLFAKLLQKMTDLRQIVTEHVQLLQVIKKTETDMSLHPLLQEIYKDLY
Chain of Bile acid receptor (Homo sapiens) (Q96RI1 whole entry, looked up): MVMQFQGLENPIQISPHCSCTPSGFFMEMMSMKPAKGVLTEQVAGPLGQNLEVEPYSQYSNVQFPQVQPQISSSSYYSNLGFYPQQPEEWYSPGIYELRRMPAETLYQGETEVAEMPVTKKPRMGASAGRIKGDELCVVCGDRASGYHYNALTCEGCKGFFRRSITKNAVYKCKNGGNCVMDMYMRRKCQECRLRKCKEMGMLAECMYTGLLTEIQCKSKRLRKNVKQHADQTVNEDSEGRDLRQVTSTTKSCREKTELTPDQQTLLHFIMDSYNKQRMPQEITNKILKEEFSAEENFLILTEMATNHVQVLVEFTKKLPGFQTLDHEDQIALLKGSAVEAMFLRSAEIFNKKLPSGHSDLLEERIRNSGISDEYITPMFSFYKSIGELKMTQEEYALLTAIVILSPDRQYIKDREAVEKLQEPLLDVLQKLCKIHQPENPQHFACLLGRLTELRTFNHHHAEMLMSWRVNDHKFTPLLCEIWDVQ
Chain of Aryl hydrocarbon receptor (Homo sapiens) (P35869 whole entry, looked up): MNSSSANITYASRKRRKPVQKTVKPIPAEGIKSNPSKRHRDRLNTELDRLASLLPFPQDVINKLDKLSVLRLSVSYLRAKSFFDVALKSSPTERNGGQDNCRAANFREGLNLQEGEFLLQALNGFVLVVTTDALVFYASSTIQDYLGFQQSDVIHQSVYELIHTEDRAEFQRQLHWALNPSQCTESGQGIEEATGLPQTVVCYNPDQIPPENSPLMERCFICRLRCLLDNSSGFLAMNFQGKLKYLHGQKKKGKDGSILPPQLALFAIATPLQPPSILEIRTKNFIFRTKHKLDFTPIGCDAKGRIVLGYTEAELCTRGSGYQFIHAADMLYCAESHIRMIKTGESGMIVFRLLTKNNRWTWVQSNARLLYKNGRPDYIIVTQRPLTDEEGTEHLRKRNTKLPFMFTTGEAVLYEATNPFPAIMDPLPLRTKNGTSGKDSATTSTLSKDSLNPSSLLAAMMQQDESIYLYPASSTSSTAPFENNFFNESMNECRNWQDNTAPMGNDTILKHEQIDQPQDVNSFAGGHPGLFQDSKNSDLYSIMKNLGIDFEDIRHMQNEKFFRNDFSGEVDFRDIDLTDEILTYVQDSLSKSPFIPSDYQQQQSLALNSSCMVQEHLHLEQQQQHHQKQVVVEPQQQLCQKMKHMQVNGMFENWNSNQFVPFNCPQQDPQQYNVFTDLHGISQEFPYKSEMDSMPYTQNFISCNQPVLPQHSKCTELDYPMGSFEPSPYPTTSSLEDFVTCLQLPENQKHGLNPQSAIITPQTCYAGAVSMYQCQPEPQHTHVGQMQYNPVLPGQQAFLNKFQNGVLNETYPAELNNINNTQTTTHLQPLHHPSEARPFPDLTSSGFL
Chain of Vitamin D3 receptor (Homo sapiens) (P11473 whole entry, looked up): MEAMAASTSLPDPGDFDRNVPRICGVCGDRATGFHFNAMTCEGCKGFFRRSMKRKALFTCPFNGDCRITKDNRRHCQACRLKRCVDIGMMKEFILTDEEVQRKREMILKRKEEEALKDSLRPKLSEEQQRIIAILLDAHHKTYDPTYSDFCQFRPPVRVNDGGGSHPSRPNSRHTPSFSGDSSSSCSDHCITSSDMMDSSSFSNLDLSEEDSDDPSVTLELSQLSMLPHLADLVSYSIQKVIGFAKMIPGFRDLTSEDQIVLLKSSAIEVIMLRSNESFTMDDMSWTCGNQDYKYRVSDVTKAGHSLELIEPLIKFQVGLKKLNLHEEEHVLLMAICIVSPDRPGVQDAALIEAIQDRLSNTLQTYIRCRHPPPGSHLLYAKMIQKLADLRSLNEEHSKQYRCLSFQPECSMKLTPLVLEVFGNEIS

Regarding `O=C(Cl)c1ccccc1F`, the Potency result in assay [1], in assay [2], in assay [3], in assay [4], in [5] and in assay [6] was “inactive” each time. The Potency entry in [7], in assay [8], in assay [9], in assay [10], in [11] and in assay [12] was “inactive” in each case. Also, the Potency result in assay [13], in assay [14], in assay [15], in assay [16] and in [17] was “inactive” each time.

As to `O=C(NC(=O)c1c(F)cccc1F)Nc1ccc(Oc2ccc(C(F)(F)F)cc2Cl)cc1F`, the Potency entry in assay [1], in assay [2], in assay [18], in [5], in assay [7] and in assay [19] was “inactive” in each case. Also, the Potency entry in [9], in assay [11], in [12], in [14] and in assay [15] was “inactive” in each case.

As to `CNC(C)(C)Cc1ccccc1`, the Potency entry in assay [1], in assay [2], in assay [3], in assay [4], in [5] and in assay [6] was “inactive” in each case. Also, the Potency entry in [7], in assay [19], in assay [8], in [9], in [20] and in assay [10] was “inactive” each time. In addition, the Potency entry in [11], in [13], in assay [15], in assay [16] and in assay [17] was “inactive” each time.

On to `CN(C)C(=S)SSC(=S)N(C)C`, for which the Potency in assay [1] is 944 nM (active) and 75.9 nM (active) and 54.5 nM (active); in assay [18], “inactive and 154 nM (active)”; in [7], 60.3 µM (active) and 13.7 µM (active) and 18.8 µM (active); in [9], 76.5 nM (active) and 38.9 nM (active) and 188 nM (active); in [10] it was 108 nM (active) and 30.9 nM (active) and 298 nM (active); in [13] it was 121 nM (active) and 30.9 nM (active) and 841 nM (active). The Potency in assay [15] is 121 nM (active) and 43.6 nM (active) and 237 nM (active). Also, the Potency entry in assay [2], in assay [19] and in assay [16] was “inactive” each time.

Regarding `Clc1ccc(C(c2ccc(Cl)cc2)C(Cl)Cl)cc1`, the Potency result in assay [1], in [2], in [3], in [20], in assay [11] and in assay [14] was “inactive” in each case. The Potency entry in [15] and in assay [17] was “inactive” in each case. Moreover, the Potency in [5] is 24.9 µM (active) and 38.9 µM (active); in assay [7] it was 54.5 µM (active); in assay [19] it was 49000 nM (active); in assay [9] it was 44.4 µM (active).

In the case of `[F][Sn]([c]1ccccc1)([c]1ccccc1)[c]1ccccc1`, the Potency is 3.06 µM (active) in assay [1]; 3860 nM (active) in assay [18]; 616 nM (active) in [5]; 0.344 µM (active) in assay [7]; 0.871 µM (active) in assay [9]; 0.977 µM (active) in [10]. Also, the Potency in assay [13] is 977 nM (active); in [15], 1.55 µM (active). Moreover, in [2], the Potency result was “inactive”.

Regarding `C=C(C)C(=O)[O][Sn]([CH2]CCC)([CH2]CCC)[CH2]CCC`, the Potency in [1] is 2.73 µM (active); in assay [18], 2730 nM (active); in assay [5] it was 549 nM (active); in [7], 0.433 µM (active); in [19], 1100 nM (active); in assay [9] it was 0.871 µM (active). Further, the Potency in assay [10] was 1.55 µM (active); in assay [13], 616 nM (active). For the same molecule, the Potency result in assay [2] and in [16] was “inactive” each time.

For `c1cc[n+]2c(c1)-c1cccc[n+]1CC2`, the Potency entry in assay [1], in assay [2], in assay [3], in [4], in assay [5] and in [7] was “inactive” each time. The Potency entry in [19], in [9], in assay [20], in assay [10], in assay [11] and in assay [13] was “inactive” throughout. Besides, in [16], the Potency entry was “inactive”. The Potency in assay [6] was 10600 nM (active).

As to `O=C(N[C@@H]1N=C(c2ccccc2F)c2cccc3c2N(CC3)C1=O)c1cc2ccccc2[nH]1`, the Potency entry in assay [1], in assay [18], in [5], in assay [7], in assay [9] and in [20] was “inactive” throughout. For the same molecule, the Potency result in assay [13], in [15], in assay [16] and in assay [17] was “inactive” each time. Moreover, the Potency in assay [2] was 66.8 nM (active).

`CC(C)N(C(=O)SC/C(Cl)=C/Cl)C(C)C`: the Potency result in assay [1], in [2], in [3], in [5], in [6] and in [7] was “inactive” throughout. The Potency entry in assay [19], in assay [8], in [9], in assay [20], in assay [10] and in assay [11] was “inactive” in each case. The Potency result in [12], in [13], in assay [14], in [15] and in [17] was “inactive” in each case.

Turning to `O=[N+]([O-])c1cc(C(F)(F)F)c(Cl)c([N+](=O)[O-])c1Nc1ncc(C(F)(F)F)cc1Cl`, the Potency in assay [1] is 21.7 µM (active); in assay [2], 77000 nM (active); in [18] it was 13700 nM (active); in assay [5], 1100 nM (active); in [7], 7.7 µM (active); in assay [9], 8.71 µM (active). Also, the Potency was 6.16 µM (active) in assay [10], 15500 nM (active) in assay [13] and 21.9 µM (active) in [15].

On to `O.O.O.O.O.O.O=S(=O)([O-])[O-].[Ni+2]`, for which the Potency entry in assay [1], in assay [2], in assay [18], in [5], in assay [7] and in assay [19] was “inactive” in each case. Also, the Potency entry in assay [9], in assay [10], in [13] and in assay [15] was “inactive” each time.

For the origin of these results see PubChem BioAssay (Tox21).
